Results published in PubChem BioAssay (EPA / NIEHS).
Calls of active or inactive are those of the source. Rule for the calls: active = hit-call score of the fitted dose curve at least 0.9, where 1 is the maximum; inactive = score below 0.9.

Columns and labels:
Details in all cases: mRNA level, 48 h; actives raise or lower the signal
[1] = read-out: Paternally Expressed 10 (PEG10), PEG10 (gene 23089); assay: LTEA_HepaRG_PEG10: Life Technologies and Expression Analysis (LTEA) Assay for Paternally Expressed 10 (PEG10) using HepaRG (AID 2283520)
Procedure, shortened: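 Differentiated HepaRG cells, plated 48 h then switched to serum-free induction medium, were exposed in duplicate for 48 h to eight half-log concentrations topping at 100 uM in 0.5% DMSO. PEG10 mRNA was quantified by TaqMan qRT-PCR, normalised to ACTB, GAPDH and POLR2A.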

[2] = read-out: Protein phosphatase 2A (PPP2R4), PTPA (gene 5524); assay: LTEA_HepaRG_PPP2R4: Life Technologies and Expression Analysis (LTEA) Assay for Protein phosphatase 2A (PPP2R4) using HepaRG (AID 2283522)
Procedure, shortened: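 Differentiated HepaRG cells in serum-free induction medium were exposed in duplicate for 48 h to eight concentrations, top 100 uM with half-log dilutions, in 0.5% DMSO. PPP2R4 mRNA was quantified by TaqMan qRT-PCR, normalized to ACTB, GAPDH and POLR2A.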

[3] = read-out: Phosphatase and tensin (PTEN), PTEN (gene 5728); assay: LTEA_HepaRG_PTEN: Life Technologies and Expression Analysis (LTEA) Assay for Phosphatase and tensin (PTEN) using HepaRG (AID 2283523)
Procedure, shortened: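 Read-out is PTEN transcript level by multiplexed TaqMan qRT-PCR after 48 h chemical treatment of human HepaRG cultures in serum-free induction medium. Concentrations spanned 100 uM downward in half-log steps, 0.5% DMSO throughout; activity fitted in both directions against vehicle.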

[4] = read-out: solute carrier (SLC22A1), SLC22A1 (gene 6580); assay: LTEA_HepaRG_SLC22A1: Life Technologies and Expression Analysis (LTEA) Assay for solute carrier (SLC22A1) using HepaRG (AID 2283524)
Procedure, shortened: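 HepaRG (human liver line), 48 h dosing in serum-free induction medium; 8 conc., half-log down from 100 uM, 0.5% DMSO vehicle, duplicates. Endpoint: SLC22A1 mRNA, qRT-PCR, housekeeping-normalized; gain/loss fit vs DMSO.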

[5] = read-out: Pyruvate Dehydrogenase Kinase 4 (PDK4), PDK4 (gene 5166); assay: LTEA_HepaRG_PDK4: Life Technologies and Expression Analysis (LTEA) Assay for Pyruvate Dehydrogenase Kinase 4 (PDK4) using HepaRG (AID 2283525)
Procedure, shortened: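 In this multiplexed human HepaRG expression assay, cells are treated 48 h with test chemicals across an eight-point range starting at 100 uM. PDK4 mRNA changes, normalized to ACTB/GAPDH/POLR2A, are fitted in both directions relative to vehicle.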

[6] = read-out: NAD(P)H dehydrogenase [quinone] 1 (NQO1), NQO1 (gene 1728); assay: LTEA_HepaRG_NQO1: Life Technologies and Expression Analysis (LTEA) Assay for NAD(P)H dehydrogenase [quinone] 1 (NQO1) using HepaRG (AID 2283526)
Procedure, shortened: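 Differentiated HepaRG cells, plated 48 h and then switched to serum-free induction medium, were exposed in duplicate for 48 h to 8-point half-log concentrations up to 100 uM in 0.5% DMSO. mRNA measured by qRT-PCR, normalized to ACTB, GAPDH, POLR2A; bidirectional fit versus DMSO.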

[7] = read-out: Nuclear factor erythroid 2-related factor 2 (Homo sapiens) (UniProt Q16236); assay: LTEA_HepaRG_NFE2L2: Life Technologies and Expression Analysis (LTEA) Assay for Nuclear factor erythroid 2-related factor 2 (NFE2L2) Transcription Factor using HepaRG (AID 2283527);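 note: TaqMan qRT-PCR transcript level normalised to ACTB GAPDH and POLR2A housekeeping genes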
Procedure, shortened: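 Transcript level of NFE2L2 is the read-out, measured by microfluidic TaqMan qRT-PCR and normalized to three housekeeping genes. Human HepaRG cultures received test chemical for 48 h at up to 100 uM in half-log steps. Gain or loss of signal is fitted relative to 0.5% DMSO.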

[8] = read-out: Signal transducer and activator of transcription 3 (Homo sapiens) (UniProt P40763); assay: LTEA_HepaRG_STAT3: Life Technologies and Expression Analysis (LTEA) Assay for Signal transducer and activator of transcription (STAT3) using HepaRG (AID 2283529)
Procedure, shortened: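 Read-out is STAT3 mRNA level by qRT-PCR, normalized to three housekeeping genes, in human HepaRG liver cells treated for 48 h. Concentrations ran from 100 uM downward in half-log steps; curves were fitted for gain or loss relative to 0.5% DMSO.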

[9] = read-out: solute carrier (SLCO1B1), SLCO1B1 (gene 10599); assay: LTEA_HepaRG_SLCO1B1: Life Technologies and Expression Analysis (LTEA) Assay for solute carrier (SLCO1B1) using HepaRG (AID 2283530)
Procedure, shortened: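 Gain or loss of SLCO1B1 mRNA is fitted against the 0.5% DMSO vehicle in human HepaRG liver cells treated 48 h at up to 100 uM in half-log steps. Expression comes from qRT-PCR normalized to endogenous controls.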

[10] = read-out: sulfotransferase 2A1 (SULT2A1), SULT2A1 (gene 6822); assay: LTEA_HepaRG_SULT2A1: Life Technologies and Expression Analysis (LTEA) Assay for sulfotransferase 2A1 (SULT2A1) using HepaRG (AID 2283531)
Procedure, shortened: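 Cells were plated and cultured 48 h, switched to serum-free induction medium, then dosed in duplicate for 48 h (8 concentrations, max 100 uM). RNA was isolated and SULT2A1 expression measured by qRT-PCR; gain or loss of signal fitted relative to DMSO.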

[11] = read-out: Transforming Growth Factor (TGFA), TGFA (gene 7039); assay: LTEA_HepaRG_TGFA: Life Technologies and Expression Analysis (LTEA) Assay for Transforming Growth Factor (TGFA) using HepaRG (AID 2283532)
Procedure, shortened: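 HepaRG (human liver line), 48 h exposure, 8 conc. half-log down from 100 uM, 0.5% DMSO vehicle, duplicates; serum-free induction medium. TGFA mRNA by TaqMan qRT-PCR, ACTB/GAPDH/POLR2A normalization; gain/loss fit vs DMSO.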

[12] = read-out: Transforming Growth Factor (TGFB1), TGFB1 (gene 7040); assay: LTEA_HepaRG_TGFB1: Life Technologies and Expression Analysis (LTEA) Assay for Transforming Growth Factor (TGFB1) Transporter using HepaRG (AID 2283533)
Procedure, shortened: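 Expression change of TGFB1 in human HepaRG cells is measured after a 48 h chemical exposure, up to 100 uM in 0.5% DMSO vehicle. Curves are fitted in both directions relative to the DMSO baseline.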

TIMP1, TIMP1 (gene 7076) = assay: LTEA_HepaRG_TIMP1: Life Technologies and Expression Analysis (LTEA) Assay for TIMP1 using HepaRG (AID 2283534);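 note: TaqMan qRT-PCR signal normalized to ACTB GAPDH and POLR2A housekeeping genes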
Procedure, shortened: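 We dosed human liver HepaRG cultures for 48 hours with up to 100 uM test chemical and measured TIMP1 expression by qRT-PCR. Activity in either direction is fitted relative to the 0.5% DMSO vehicle.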

[13] = read-out: Tumor necrosis factor receptor 1 (TNFRSF1A), TNFRSF1A (gene 7132); assay: LTEA_HepaRG_TNFRSF1A: Life Technologies and Expression Analysis (LTEA) Assay for Tumor necrosis factor receptor 1 (TNFRSF1A) using HepaRG (AID 2283535)
Procedure, shortened: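 Expression of TNFRSF1A in human HepaRG liver cells was measured by qRT-PCR 48 h after chemical dosing (maximum 100 uM). Bidirectional curve fitting used 0.5% DMSO as baseline.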

[14] = read-out: Thyroid Hormone Responsive (THRSP), THRSP (gene 7069); assay: LTEA_HepaRG_THRSP: Life Technologies and Expression Analysis (LTEA) Assay for Thyroid Hormone Responsive (THRSP) using HepaRG (AID 2283536)
Procedure, shortened: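 mRNA induction or loss relative to 0.5% DMSO vehicle was fitted bidirectionally across an eight-point curve whose highest exposure was 100 uM. Human HepaRG liver cells received chemicals in duplicate over 48 h before RNA extraction.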

[15] = read-out: Cellular tumor antigen p53 (Homo sapiens) (UniProt P04637); assay: LTEA_HepaRG_TP53: Life Technologies and Expression Analysis (LTEA) Assay for Tumor Protein P53 (TP53) using HepaRG (AID 2283537)
Procedure, shortened: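 HepaRG, 48 h exposure, top 100 uM, half-log 8-point, 0.5% DMSO vehicle, duplicates. Read: TP53 mRNA by TaqMan qRT-PCR, normalised to ACTB/GAPDH/POLR2A; bidirectional fit vs DMSO.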

[16] = read-out: UDP glucuronosyltransferase (UGT1A1), UGT1A1 (gene 54658); assay: LTEA_HepaRG_UGT1A1: Life Technologies and Expression Analysis (LTEA) Assay for UDP glucuronosyltransferase (UGT1A1) using HepaRG (AID 2283538)
Procedure, shortened: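 Differentiated human HepaRG cells in serum-free induction medium were exposed in duplicate for 48 h to eight half-log concentrations up to 100 uM in 0.5% DMSO. UGT1A1 mRNA was quantified by TaqMan qRT-PCR, normalized to ACTB, GAPDH and POLR2A, and fitted bidirectionally against DMSO.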

[17] = read-out: UDP glucuronosyltransferase (UGT1A6), UGT1A6 (gene 54578); assay: LTEA_HepaRG_UGT1A6: Life Technologies and Expression Analysis (LTEA) Assay for UDP glucuronosyltransferase (UGT1A6) using HepaRG (AID 2283539)
Procedure, shortened: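 Endpoint is UGT1A6 transcript induction or loss in a human liver cell line, quantified by TaqMan qRT-PCR 48 h after dosing. Concentrations ran from 100 uM downward in half-log steps in 0.5% DMSO; activity was fitted in both directions versus vehicle.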

[18] = read-out: Nuclear factor NF-kappa-B p105 subunit (Homo sapiens) (UniProt P19838); assay: LTEA_HepaRG_NFKB1: Life Technologies and Expression Analysis (LTEA) Assay for Nuclear Factor Kappa B Subunit 1 (NFKB1) using HepaRG (AID 2283521);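 note: TaqMan qRT-PCR transcript normalised to ACTB GAPDH and POLR2A housekeeping genes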
Procedure, shortened: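 Differentiated human HepaRG cells were exposed for 48 h in serum-free induction medium to eight concentrations (top 100 uM, half-log steps, 0.5% DMSO), in duplicate. NFKB1 mRNA was measured by TaqMan qRT-PCR, normalized to ACTB/GAPDH/POLR2A, and fitted bidirectionally against DMSO.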

Measured: AC50

Cellular tumor antigen p53 (Homo sapiens), sequence (P04637 whole entry, looked up): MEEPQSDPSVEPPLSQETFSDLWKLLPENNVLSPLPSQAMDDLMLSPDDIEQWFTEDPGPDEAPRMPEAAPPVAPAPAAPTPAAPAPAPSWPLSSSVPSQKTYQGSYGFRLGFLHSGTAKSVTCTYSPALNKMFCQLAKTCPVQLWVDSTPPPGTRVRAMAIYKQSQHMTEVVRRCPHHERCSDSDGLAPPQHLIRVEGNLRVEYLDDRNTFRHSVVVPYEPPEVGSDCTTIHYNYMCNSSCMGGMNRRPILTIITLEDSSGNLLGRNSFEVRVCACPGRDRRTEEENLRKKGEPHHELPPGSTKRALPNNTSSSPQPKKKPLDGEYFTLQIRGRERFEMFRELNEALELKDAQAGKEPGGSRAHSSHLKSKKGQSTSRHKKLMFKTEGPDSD
Signal transducer and activator of transcription 3 (Homo sapiens), sequence (P40763 whole entry, looked up): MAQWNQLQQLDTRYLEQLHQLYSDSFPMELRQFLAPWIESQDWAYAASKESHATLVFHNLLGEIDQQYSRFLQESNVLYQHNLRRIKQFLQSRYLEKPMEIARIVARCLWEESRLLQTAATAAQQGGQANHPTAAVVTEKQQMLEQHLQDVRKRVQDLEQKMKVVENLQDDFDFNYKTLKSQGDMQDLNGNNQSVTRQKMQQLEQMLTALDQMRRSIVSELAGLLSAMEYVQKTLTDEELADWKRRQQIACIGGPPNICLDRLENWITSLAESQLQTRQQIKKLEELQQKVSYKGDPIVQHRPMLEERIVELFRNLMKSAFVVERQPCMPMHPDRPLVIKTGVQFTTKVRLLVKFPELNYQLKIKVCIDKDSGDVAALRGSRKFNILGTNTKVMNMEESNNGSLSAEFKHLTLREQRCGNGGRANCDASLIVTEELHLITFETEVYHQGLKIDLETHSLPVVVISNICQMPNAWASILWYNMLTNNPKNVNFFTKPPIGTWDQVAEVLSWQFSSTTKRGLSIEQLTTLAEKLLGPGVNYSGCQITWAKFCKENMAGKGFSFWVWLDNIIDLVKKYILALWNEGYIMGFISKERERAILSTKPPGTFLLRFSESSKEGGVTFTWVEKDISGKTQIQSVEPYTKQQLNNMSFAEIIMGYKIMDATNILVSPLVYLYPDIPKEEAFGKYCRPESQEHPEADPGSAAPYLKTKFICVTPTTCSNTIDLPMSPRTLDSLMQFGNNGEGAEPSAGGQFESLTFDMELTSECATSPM
Nuclear factor erythroid 2-related factor 2 (Homo sapiens), sequence (Q16236 whole entry, looked up): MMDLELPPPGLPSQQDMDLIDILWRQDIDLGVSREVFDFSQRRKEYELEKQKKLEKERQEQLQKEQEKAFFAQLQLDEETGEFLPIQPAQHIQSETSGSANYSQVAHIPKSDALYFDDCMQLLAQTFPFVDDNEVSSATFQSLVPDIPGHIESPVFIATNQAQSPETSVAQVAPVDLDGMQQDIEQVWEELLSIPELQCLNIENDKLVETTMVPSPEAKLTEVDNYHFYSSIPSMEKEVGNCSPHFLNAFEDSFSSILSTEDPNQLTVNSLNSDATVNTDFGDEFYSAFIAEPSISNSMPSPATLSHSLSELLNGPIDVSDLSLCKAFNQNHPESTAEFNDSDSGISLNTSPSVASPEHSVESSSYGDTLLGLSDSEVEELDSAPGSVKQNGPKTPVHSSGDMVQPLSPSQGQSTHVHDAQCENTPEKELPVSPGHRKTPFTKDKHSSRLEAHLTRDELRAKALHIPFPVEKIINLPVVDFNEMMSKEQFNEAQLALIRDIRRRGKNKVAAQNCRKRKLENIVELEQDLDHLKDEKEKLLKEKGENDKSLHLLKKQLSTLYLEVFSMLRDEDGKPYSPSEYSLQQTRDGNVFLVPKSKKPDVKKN
Nuclear factor NF-kappa-B p105 subunit (Homo sapiens), sequence (P19838 whole entry, looked up): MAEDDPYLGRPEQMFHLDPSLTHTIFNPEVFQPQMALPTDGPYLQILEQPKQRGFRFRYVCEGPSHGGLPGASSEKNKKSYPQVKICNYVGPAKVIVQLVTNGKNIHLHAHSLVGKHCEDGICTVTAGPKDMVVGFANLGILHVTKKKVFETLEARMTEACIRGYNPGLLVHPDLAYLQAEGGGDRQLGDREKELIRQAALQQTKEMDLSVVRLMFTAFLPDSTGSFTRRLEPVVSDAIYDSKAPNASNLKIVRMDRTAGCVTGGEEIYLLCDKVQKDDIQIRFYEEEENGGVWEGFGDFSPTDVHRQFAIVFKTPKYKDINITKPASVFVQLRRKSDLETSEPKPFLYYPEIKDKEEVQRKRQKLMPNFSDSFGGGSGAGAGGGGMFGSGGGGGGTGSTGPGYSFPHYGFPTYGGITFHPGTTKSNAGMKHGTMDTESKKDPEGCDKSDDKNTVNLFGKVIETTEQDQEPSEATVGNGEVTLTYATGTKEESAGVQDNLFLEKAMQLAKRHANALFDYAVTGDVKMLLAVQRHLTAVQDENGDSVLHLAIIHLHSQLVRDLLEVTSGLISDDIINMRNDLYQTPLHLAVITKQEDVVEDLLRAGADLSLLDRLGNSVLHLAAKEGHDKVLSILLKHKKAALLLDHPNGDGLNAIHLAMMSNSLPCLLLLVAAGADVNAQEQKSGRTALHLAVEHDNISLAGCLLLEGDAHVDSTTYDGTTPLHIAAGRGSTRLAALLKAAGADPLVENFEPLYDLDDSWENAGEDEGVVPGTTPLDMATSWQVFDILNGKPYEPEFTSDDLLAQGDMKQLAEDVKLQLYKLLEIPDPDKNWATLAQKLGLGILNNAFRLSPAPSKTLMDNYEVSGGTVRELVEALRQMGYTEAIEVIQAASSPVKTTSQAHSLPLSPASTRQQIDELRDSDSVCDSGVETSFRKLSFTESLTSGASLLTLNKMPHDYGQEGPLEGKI

Cc1ccc(N=CN(C)C=Nc2ccc(C)cc2C)c(C)c1
active: [16] 39.3 µM
not listed: [18]
inactive: all other assays above

COc1cc(OC)nc(NC(=O)NS(=O)(=O)c2ncccc2OCC(F)(F)F)n1
active: [5] 0.129 µM | [9] 9.92 µM
not listed: [12]
inactive: all other assays above

Clc1cccc(C(Cl)(Cl)Cl)n1
active: [16] 50 µM
not listed: [12] | [18]
inactive: all other assays above

CSC(=O)c1c(C(F)F)nc(C(F)(F)F)c(C(=O)SC)c1CC(C)C
active: [4] 90 µM | [5] 33.8 µM | [8] 49.8 µM | [16] 11.7 µM
not listed: TIMP1, TIMP1 (gene 7076) | [18]
inactive: all other assays above

CN/C(=N\[N+](=O)[O-])NCc1cnc(Cl)s1
active: [5] 36.6 µM | [14] 50 µM | [16] 50 µM
not listed: TIMP1, TIMP1 (gene 7076) | [18]
inactive: all other assays above
